Data as given in PubChem BioAssay (NCI).
Compounds without any hit were thinned out: in the full panel of roughly 79,000, 15% have a hit. No stated cut-off is given here; in the data, active means growth inhibition above about 70%; inactive means the rest.

How the values were obtained:
[1] = NCI Yeast Anticancer Drug Screen. Data for the rad50 strain (AID 155);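 further: 0% = growth of vehicle-only cultures of the same strain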; settings: S. cerevisiae rad50 strain growth inhibition; at 50.0 µM; hits give high values
In short: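 Inhibition values express reduced yeast growth in compound-treated cultures relative to vehicle-treated controls.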

[2] = NCI Yeast Anticancer Drug Screen. Data for the mec2-1 strain (AID 157); settings: S. cerevisiae mec2-1 strain, at 50.0 µM, hits give high values
In short: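 Cells of the genetically defined mec2-1 yeast strain are incubated with test compound. Inhibition of growth is calculated against vehicle-treated controls.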

[3] = NCI Yeast Anticancer Drug Screen. Data for the sgs1 mgt1 strain (AID 161);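 further: 0% = growth of cultures given vehicle only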; settings: S. cerevisiae sgs1 mgt1 strain, at 50.0 µM, hits give high values
In short: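 Read-out: growth inhibition vs vehicle controls. Cells: mutant yeast strain deficient in DNA damage repair.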

[4] = NCI Yeast Anticancer Drug Screen. Data for the cln2 rad14 strain (AID 165);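 further: 0% = growth equal to vehicle treated cultures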; settings: S. cerevisiae cln2 rad14 strain, at 50.0 µM, hits give high values
In short: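 The screen exposed genetically defined yeast (cln2 rad14) to test compounds and scored growth inhibition relative to vehicle-treated controls.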

[5] = NCI Yeast Anticancer Drug Screen. Data for the bub3 strain (AID 167); settings: S. cerevisiae bub3 mutant strain, at 50.0 µM, hits give high values
In short: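 Steps: expose the mutant yeast strain to compound; grow alongside vehicle-treated cultures; measure growth; express inhibition against the vehicle cultures.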

[6] = NCI Yeast Anticancer Drug Screen. Data for the mlh1 rad18 strain (AID 175); settings: S. cerevisiae mlh1 rad18 strain growth inhibition; at 50.0 µM; hits give high values
In short: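 Compound-treated yeast growth, normalised to vehicle controls. Strain bears defined DNA repair mutations.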

Measured: growth inhibition

Cc1c(O)ccc2c1CCCC2
inactive: [1] 7.05% | [2] 5.75% | [3] -4.8% | [4] -34.2% | [5] 6.1% | [6] 4.65%

CC1(C)N=C(N)N=C(N)N1c1cccc(OCCCOc2ccc([N+](=O)[O-])cc2)c1
inactive: [1] -31.9% | [2] -23.6% | [3] -17.1% | [4] -44.9% | [5] -7.8% | [6] -26.4%

Cc1cc(C)n(-c2nnc(-n3nc(C)cc3C)c3ccccc23)n1
inactive: [1] -12.4% | [2] -1.75% | [3] -21.6% | [4] -5.45% | [5] -5.5% | [6] -3.9%

c1ccc(N=C2SC(=NNc3ccccc3)SC2=Nc2ccccc2)cc1
inactive: [1] -21.8% | [2] 6.25% | [3] -21.9% | [4] -29.5% | [5] -8.25% | [6] -4.1%

Cc1nc(C(N)=S)sc1C(=O)CC(=O)C(=O)Nc1cccc(Cl)c1C
inactive: [1] 1.2% | [2] -2.4% | [3] -10.2% | [4] -6.65% | [5] -0.4% | [6] -53.4%

CC1(C)CC(=O)C2=C(C1)NC1=C(C2)C(=O)CC(C)(C)C1
inactive: [1] -15.4% | [2] -5.7% | [3] -22.4% | [4] 19.9% | [5] 7.6% | [6] 12.8%

Cc1ccc(N2C(=O)/C(=C/c3ccc(N(CCC#N)CCC#N)cc3)N=C2COc2ccc(Cl)cc2Cl)cc1
inactive: [1] -0.2% | [2] -26.9% | [3] -7.25% | [4] -17.8% | [5] -36.1% | [6] -25.9%

O=C(O)c1cncc(C(=O)O)c1
inactive: [1] -37% | [2] -12.7% | [3] -14.7% | [4] -7.6% | [5] -47.5% | [6] -24.6%

O=[N+]([O-])/C(N=Nc1ccc2ccccc2c1Br)=N/Nc1ccc2ccccc2c1Br
inactive: [1] 34.5% | [2] 5.85% | [3] 19.4% | [4] -2.85% | [5] -0.2% | [6] 13.2%

C/C(=N\N=C(N)N)c1sc(-c2nc(C)c(/C(C)=N/N=C(N)N)s2)nc1C
inactive: [1] 4.35% | [2] -11.2% | [3] -13.3% | [4] 26.4% | [5] 6.85% | [6] 19.6%

O=[N+]([O-])c1ccc(Nc2ccccc2)nc1
inactive: [1] -22.7% | [2] -35.5% | [3] 7.35% | [4] 2.7% | [5] -5.5% | [6] -5.05%

CCOC(=O)/C(F)=C/c1cccc(C#N)c1
inactive: [1] 41.6% | [2] -3.35% | [3] 8.1% | [4] 24.7% | [5] 30.7% | [6] 23.9%

COc1ccc(-c2cc(=O)c3c(O)cc(O)cc3o2)c(OC)c1OC
inactive: [1] -22.2% | [2] -17.7% | [3] -21.1% | [4] 6.95% | [5] -26.6% | [6] 4.05%

C=CCN(CC=C)CNC(C)=O
inactive: [1] -9.7% | [2] -14.7% | [3] -8.4% | [4] -17% | [5] -7.55% | [6] -10.8%

c1ccc2sc(SCSc3nc4ccccc4s3)nc2c1
inactive: [1] 2.65% | [2] -31.9% | [3] -18.1% | [4] -13.7% | [5] -1.05% | [6] -30.9%

O=C(c1ccccc1)C1N=NN(Cc2ccccc2[N+](=O)[O-])C1C(=O)c1ccccc1 (stereo not given)
inactive: [1] -6.75% | [2] -30.9% | [3] -25.1% | [4] -57.5% | [5] -1.45% | [6] -0.65%

CC[N+](CC)=c1ccc2nc3c(cc(Nc4ccccc4)c4ccccc43)oc-2c1.[Cl][Zn][Cl]
inactive: [1] 18.4% | [2] 1.4% | [3] 22.2% | [4] 20.9% | [5] -0.55% | [6] 15.4%

Cc1ccoc1
inactive: [1] 12.5% | [2] -18.1% | [3] 6.45% | [4] 11.8% | [5] 26.8% | [6] 15.8%

Cc1cc(C)n(-c2nc(-n3nc(C)cc3C)nc(-n3nc(C)cc3C)n2)n1
inactive: [1] -34.2% | [2] -32.2% | [3] -1.7% | [4] -20.6% | [5] -21.1% | [6] -41.5%

N=C(N)c1ccncc1
inactive: [1] -0.6% | [2] 5.75% | [3] 8.45% | [4] -32% | [5] 4.75% | [6] -1.95%

CCC(O)(c1ccc(O)cc1)C(O)(CC)c1ccc(O)cc1 (stereo not given)
inactive: [1] 1.4% | [2] -12.8% | [3] -0.2% | [4] 5.55% | [5] 17.4% | [6] -14.4%

CSc1c2c([nH]c(=O)c1C#N)-c1ccccc1CC2
inactive: [1] -6.5% | [2] -1.4% | [3] 4.85% | [4] 15.1% | [5] -3.65% | [6] 3.95%

Cc1nc2ccccc2n1CCC(N)=O
inactive: [1] 24.6% | [2] -2.1% | [3] 6.1% | [4] 12.3% | [5] -26.9% | [6] -2.35%

CNC(=S)NNC(=O)c1ccncc1
inactive: [1] 11.4% | [2] 10.7% | [3] 13.6% | [4] 18.6% | [5] -0.65% | [6] 13.3%

COc1cc(O)c2c(c1)Cc1cc(C)cc(O)c1C2=O
inactive: [1] 10.2% | [2] -1% | [3] 6.2% | [4] 22.5% | [5] 16.6% | [6] 1.65%

Cc1c2cc3c(c1O)C(=O)CC(O3)c1ccc(O)c(c1)-c1cccc(c1O)C(=O)OCC1OC(O2)C(O)C(O)C1O (stereo not given)
inactive: [1] 51.2% | [2] 54.4% | [3] 32% | [4] 34.5% | [5] 39.6% | [6] 30.1%

O=S(=O)(NCCBr)c1ccccc1
inactive: [1] -1.5% | [2] 2.45% | [3] -8.9% | [4] 11.6% | [5] -2% | [6] 2.05%

CCOC(=O)CCCN
inactive: [1] -8.45% | [2] -3% | [3] -6.95% | [4] 56.7% | [5] -39.8% | [6] -16.1%

CCOC(=O)c1ccc(NCC2CNc3ccccc3N2)cc1 (stereo not given)
inactive: [1] 36.2% | [2] -11.2% | [3] 17.7% | [4] -8.35% | [5] 23.2% | [6] 18.2%

COc1cc(CNc2cnc3cc(N)ccc3n2)cc(OC)c1OC
inactive: [1] -32.5% | [2] -26.8% | [3] -66.3% | [4] -18% | [5] -21.7% | [6] -30.6%

Nc1ccc(C(=O)O)c([N+](=O)[O-])c1
inactive: [1] 0.7% | [2] -2.45% | [3] -0.5% | [4] -30.9% | [5] -11.7% | [6] -2.1%

CC(=O)O[C@H]1C[C@H]2[C@@H](OC(C)=O)/C=C3\C[C@](C)(C(=O)[C@H](O)C(=C1C)C2(C)C)[C@@H](O)C[C@@H]3OC(=O)[C@H](O)[C@H](c1ccccc1)N(C)C
inactive: [1] 7.3% | [2] -0.45% | [3] -8.6% | [4] -10.3% | [5] -1.4% | [6] 2.4%

CCC(CC)C(=O)OCCCCC1CCCO1 (stereo not given)
inactive: [1] 6.25% | [2] 11.2% | [3] 4.75% | [4] -16.6% | [5] 12.2% | [6] -2.65%

O=C(CC(c1ccccc1)C1CCCC1=O)c1ccccc1 (stereo not given)
inactive: [1] 11.1% | [2] 1.65% | [3] 17.6% | [4] -21.3% | [5] 6.1% | [6] 17.1%

COc1cc([N+](=O)[O-])c(F)cc1F
inactive: [1] -0.05% | [2] 0.85% | [3] -0.05% | [4] -20.1% | [5] 9.35% | [6] -3.1%

CC(=O)NCCC1CN(C(=O)/C=C/I)c2ccccc21 (stereo not given)
inactive: [1] -8.4% | [2] 30.4% | [3] 4.55% | [4] 37.7% | [5] 24.6% | [6] -17.4%

CC1CCCC(C)C1O (stereo not given)
inactive: [1] -19.7% | [2] -28.1% | [3] -13.9% | [4] 12.3% | [5] -4.6% | [6] -14.1%

CCC(C(=O)OC)C1CCCCC1 (stereo not given)
inactive: [1] 24.8% | [2] -27.8% | [3] -12.3% | [4] -7.65% | [5] -10.7% | [6] 22.4%

CCCCCCCCCCCCCCCCCC(=O)OCC1OC(OC2(OC(=O)CCCCCCCCCCCCCCCCC)OC(COC(=O)CCCCCCCCCCCCCCCCC)C(OC(=O)CCCCCCCCCCCCCCCCC)C2OC(=O)CCCCCCCCCCCCCCCCC)C(OC(=O)CCCCCCCCCCCCCCCCC)C(OC(=O)CCCCCCCCCCCCCCCCC)C1OC(=O)CCCCCCCCCCCCCCCCC (stereo not given)
inactive: [1] 17.2% | [2] 6% | [3] 25.4% | [4] -2.75% | [5] 17.9% | [6] 23.8%

COC(=O)C1(C(=O)OC)CC(=O)c2c(OC(=O)c3cccc(OC)c3C#N)ccc(OC(=O)c3cccc(OC)c3C#N)c2C1
inactive: [1] 1.05% | [2] 3.95% | [3] -11.5% | [4] -4.35% | [5] 0.05% | [6] 16.9%
